Compound activity deposited in PubChem BioAssay by National Center for Advancing Translational Sciences (NCATS).
MARV entry inh = qHTS for inhibitors of binding or entry into cells for Marburg Virus. Marburg virus pseudotyped entry inhibition, cell reporter. Potency, µM (doses to about 37.8 µM), for inactives: top-dose activity change, negative = inhibition, hits mostly inhibitors. 1.8% of 300,000 active. AID 540276, 2011; calls by dose curve; tested in HEK293 cells; further: potency means the concentration at half of the fitted maximal effect
HCMV inh = qHTS Assay for inhibitors of the human cytomegalovirus (HCMV); HFF cells, HCMV-luciferase reporter, 72 h; active compounds read low; activity change, negative = inhibition, % at 57.5 µM; 4.5% of 410,000 active; AID 1259415, 2018; in the data active means activity change below about -60%; inconclusive means no clear call, values can overlap the other calls; inactive means above about -39%
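Steps: HFFs plated, 16 h 37C; compounds added; HCMV-luciferase added to MOI 1 PFU/cell; 72 h 37C; OneGlo reagent, 5 min room temperature; luminescence read, normalized to controls.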
Lassa entry inh = qHTS for Inhibitors of binding or entry into cells for Lassa Virus | Potency, µM (series often up to 37.9 µM), without a hit: at the top dose activity change, negative = inhibition, most hits filed as inhibitors | AID 540256, 2011 | 1.2% of 300,000 active | Lassa virus pseudotype entry inhibition, cell reporter; calls by dose curve; tested in HEK293 cells; further: potency means the concentration at half of the fitted maximal effect; nearly all actives have a fitted effect of over 50% in size
FMDV antiviral = High Throughput Screening for Foot and Mouth Disease Virus Antivirals. FMDV antiviral cell-based qHTS. Potency, µM (titrated, usually from 57.9 µM), for inactives: top-dose activity change, negative = inhibition, actives largely listed as inhibitors. 1.2% of 410,000 active. AID 1159524, 2015; calls by dose curve; tested in HEK293T cells; further: read-out not given here; potency means the concentration at half of the fitted maximal effect; nearly all actives have a fitted effect of over 45% in size
Active calls of the source: *; ? = inconclusive; . = no result given; [ ] = dose if it differs, or a comment. Only some compounds are listed: those with a hit (about 6.2% of all), similar ones and a draw of the others. On the % scale 0 is the no-effect control and ±100 the full control effect.

SMILES	MARV entry inh	HCMV inh	Lassa entry inh	FMDV antiviral
C=CCn1c(SCC(=O)NCC)nnc1-c1cc2c(s1)CCC(CC)C2 (stereo unspecified)	-0.4%	-67.9*	0.4%	-3.2%
Oc1c(CNc2ccccc2)cc(COCc2ccccc2)c2cccnc12	.	-99.5*	.	?
CCOc1ccc(CCNC(=O)c2ccc(-n3c(C)cc4c3CCCC4)cc2)cc1OCC	.	-85.1*	?	-20.4%
COc1ccc(CC(=O)N2CCc3cc(OC)c(OC)cc3C2COc2ccc(F)cc2)cc1OC (stereo unspecified)	.	20.1	?	25.1µM*
O=C(CCl)NCc1c(Cl)cccc1-n1cccc1	?	-98.4*	?	0.0%
O=C(COC(=O)c1cccc(S(=O)(=O)N2CCCC2)c1)c1ccc(F)cc1	.	31.9	.	5.1%
N#Cc1ccsc1NC(=O)CN1C(=O)NC2(CCCC2)C1=O	.	-4.5	.	.
COc1ccc(-n2c(C)c3c(C)nnc(C)c3c2C)cc1OC	.	-60.2*	.	-0.9%
CN(Cc1ccccc1)C(=O)c1[nH]cnc1C(=O)NCc1ccccc1	.	-61.3*	.	-4.1%
O=C1C=CC2(C=C1)O[C@H](Cc1ccccc1)[C@@H](Cc1ccccc1)O2	2.82µM*	-98.7*	7.08µM*	3.98µM*
CC(=O)CSc1nc2ccc(Nc3nc(N4CCOCC4)nc(N4CCOCC4)n3)cc2s1	?	-13.3	-12.7%	-9.6%
COc1ccc(-n2nc3c(N4CCC(C(=O)NCc5cccc(C)c5)CC4)nnc(C)c3c2C)cc1	.	-99.9*	.	-5.2%
COc1cc(N)c(Cc2nccc3cc(OC)c(OC)cc23)cc1OC	-15.0%[46.1 µM]	1.8	?	-26.3%
CCOC(=O)c1ccc(CNS(=O)(=O)c2c(C)ccc3nsnc23)o1	12.8%	-2.4	-8.9%	-11.1%
COc1ccc(/C=C/C(=O)c2ccc([N+](=O)[O-])o2)cc1	.	43.7	.	25.1µM*
Clc1cccc(CN2CCc3c([nH]c4ccccc34)C2)c1	8.91µM*	57.3	?	-16.9%
Fc1cccc(-c2c(-c3ccccc3)ncc3cc(F)ccc23)c1	.	-8.7	.	-23.2%
O=C1CN(C(=O)CSc2nncs2)c2ccccc2N1	?	-14.3	6.2%[46.1 µM]	60.3%
COC(=O)c1c(C)nn(-c2ccc(OC(F)(F)F)cc2)c1-c1snnc1C	?	-19.8	?	35.5µM*
O=C(c1cc(-c2ccccc2)nn1-c1ccccc1)N1CCN(S(=O)(=O)c2c(F)cccc2F)CC1	18.4%	-20.4	?	0.0%
Cc1cc(C)cc(Cn2ncc(Cl)c(Cl)c2=O)c1	11.2µM*	-84.1*	?	28.2µM*
CN(C)S(=O)(=O)c1cccc(NC(=O)CSc2nc3ccccc3[nH]2)c1	?	-60.6*	?	0.0%
O=C(Cn1nc(-c2nn(CC(=O)c3ccccc3)c3[n+]2CCCCC3)[n+]2c1CCCCC2)c1ccccc1	0.1%[46.1 µM]	24.4	5.9%	0.3%
N=c1ccn(Cc2cccc(Cl)c2)cc1	?	-71.0*	?	?
COc1ccc(OCc2cc(C(=O)N(C)CCC3CCOCC3)no2)c(Cl)c1	.	11.7	.	-3.2%
SMILES	MARV entry inh	HCMV inh	Lassa entry inh	FMDV antiviral
Cc1cc(C)c2oc(C(=O)N(Cc3ccc(F)cc3)C3CCS(=O)(=O)C3)cc(=O)c2c1 (stereo unspecified)	12.5%[46.1 µM]	33.3	1.3%[46.1 µM]	-10.8%
Cc1ccc(OCC(=O)N2CCc3ccccc3C2)c(C)c1	-1.9%	43.5	-15.9%	19.2%
Cc1ccc(Cn2ncc(Cl)c(Cl)c2=O)cc1	?	-9.9	?	39.8µM*
Cc1ccc(S(=O)(=O)Nc2ncnc3sc(C)c(C)c23)cc1	-7.6%	0.0	-8.1%	-14.2%
Nc1ccc(N2CCCCC2)cc1N1CCCCC1	?	-68.9*	?	?
CC(C)Cn1c(-c2ccc(S(=O)(=O)N3CCCC3)cc2)csc1=Nc1ccccc1	-27.9%[46.1 µM]	-36.5	?	0.0%
Cc1nn(Cc2ccccc2)c2c1C(c1cccc(Cl)c1)C(C#N)=C(N)O2 (stereo unspecified)	?	-60.2*	-25.5%	?
Cc1cc(Cl)c(S(=O)(=O)N2CCCCCC2)cc1OCC(=O)NC1CCCCC1	-16.8%	?	-5.3%	-3.6%
O=C(CSc1cccc[n+]1[O-])Nc1cc(S(=O)(=O)N2CCOCC2)ccc1N1CCOCC1	2.8%	5.4	?	18.5%
CCOC(=O)CSc1nc(C)cc(C)n1	?	20.7	14.5%	-3.5%
NNc1nnc2c3cc(F)ccc3n(Cc3ccccc3)c2n1	?	-94.7*	?	5.4%
COc1ccc(N2CCN(C(=O)c3cccnc3SCc3cccc(Br)c3)CC2)cc1	?	9.3	12.6µM*	?
O=C(COc1ccc(Br)cc1CO)Nc1ccc(F)cc1	1.1%	-1.6	8.7%	-4.5%
COc1cc(C)c(NC(=O)CN(C)C)cc1Nc1nc(Nc2cccc(F)c2C(N)=O)c2cc[nH]c2n1	.	.	2.5µM*	.
CCOc1ccccc1N1CCN(C(=O)c2ccc(Cl)c(S(=O)(=O)N3CCCCC3)c2)CC1	?	-37.9	?	31.6µM*
CN(C)c1ccc(C=c2c3ccccc3n3c2cc(-c2ccc(Cl)cc2)[n+]3C)cc1	?	-99.2*	?	?
COc1ccc(S(=O)(=O)N(CC(=O)NCC2CCCO2)Cc2ccccc2)cc1C (stereo unspecified)	20.0%[46.1 µM]	-90.2*	?	1.0%
CC(Oc1ccccc1)C(=O)N=C1SC2CS(=O)(=O)CC2N1c1ccccc1 (stereo unspecified)	.	-5.6	.	-4.6%
CC1Cc2ccccc2N1C(=O)CSc1nnc2c(n1)[nH]c1ccccc12 (stereo unspecified)	-12.5%	-4.9	-11.5%	14.1µM*
CCn1ncc(C2=NOC(C(=O)Nc3c(C)nn(Cc4ccc(F)cc4)c3C)C2)c1C (stereo unspecified)	.	-60.6*	.	-1.6%
Cc1nnc(NC(=O)c2nc(S(=O)(=O)Cc3ccccc3C)ncc2Cl)s1	.	-102.1*	.	25.1µM*
Cc1ccc(C)c(NS(=O)(=O)c2ccc(-c3ccc(=O)[nH]n3)o2)c1	.	-8.5	.	-0.4%
CCCCCCCCN=C1NC(=O)CS1	8.5%	29.8	-1.5%	-22.3%
c1ccc(-c2cc(-c3nc4ccccc4[nH]3)c3ccccc3n2)cc1	?	-94.2*	?	?
COc1cc(C2SC(C)C(=O)N2CCc2ccccc2)cc(OC)c1OC (stereo unspecified)	.	50.7	.	-20.8%
SMILES	MARV entry inh	HCMV inh	Lassa entry inh	FMDV antiviral
Cc1c(C(c2ccc(O)cc2)c2c(O)c3ccccc3oc2=O)c(=O)n(-c2ccccc2)n1C (stereo unspecified)	24.0%[46.1 µM]	-0.7	22.1%[46.1 µM]	10.1%
Cc1ccc(CN2CC(C(=O)NNC(=O)c3ccc(F)cc3)CC2=O)cc1 (stereo unspecified)	18.5%	0.0	-13.9%	-12.6%
O=C(NCCC1=CCCCC1)c1c(O)nc2sccn2c1=O	4.8%	.	-18.5%	10.5%
Cc1ccccc1CSCC(=O)NC(=O)NCc1ccco1	-7.1%	35.4	-38.1%	3.4%
CN(CC(=O)N1CCCCCC1)S(=O)(=O)c1cccc2cccnc12	.	-0.6	.	-0.3%
CCN1C(=O)/C(=C\N(C)C)c2ccccc21	?	32.6	12.0%	16.1%
